Measured values taken from ChEMBL document CHEMBL1961873, “Compounds: GSK PKIS; Assays: Nanosyn kinase panel” (2012).

Experiments:
[1] = target: T1, Muscle, skeletal receptor tyrosine-protein kinase (Homo sapiens) (UniProt O15146); details: at 1 µM;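 further: reported value is the mean percent inhibition of MuSK kinase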
T1 sequence (whole entry): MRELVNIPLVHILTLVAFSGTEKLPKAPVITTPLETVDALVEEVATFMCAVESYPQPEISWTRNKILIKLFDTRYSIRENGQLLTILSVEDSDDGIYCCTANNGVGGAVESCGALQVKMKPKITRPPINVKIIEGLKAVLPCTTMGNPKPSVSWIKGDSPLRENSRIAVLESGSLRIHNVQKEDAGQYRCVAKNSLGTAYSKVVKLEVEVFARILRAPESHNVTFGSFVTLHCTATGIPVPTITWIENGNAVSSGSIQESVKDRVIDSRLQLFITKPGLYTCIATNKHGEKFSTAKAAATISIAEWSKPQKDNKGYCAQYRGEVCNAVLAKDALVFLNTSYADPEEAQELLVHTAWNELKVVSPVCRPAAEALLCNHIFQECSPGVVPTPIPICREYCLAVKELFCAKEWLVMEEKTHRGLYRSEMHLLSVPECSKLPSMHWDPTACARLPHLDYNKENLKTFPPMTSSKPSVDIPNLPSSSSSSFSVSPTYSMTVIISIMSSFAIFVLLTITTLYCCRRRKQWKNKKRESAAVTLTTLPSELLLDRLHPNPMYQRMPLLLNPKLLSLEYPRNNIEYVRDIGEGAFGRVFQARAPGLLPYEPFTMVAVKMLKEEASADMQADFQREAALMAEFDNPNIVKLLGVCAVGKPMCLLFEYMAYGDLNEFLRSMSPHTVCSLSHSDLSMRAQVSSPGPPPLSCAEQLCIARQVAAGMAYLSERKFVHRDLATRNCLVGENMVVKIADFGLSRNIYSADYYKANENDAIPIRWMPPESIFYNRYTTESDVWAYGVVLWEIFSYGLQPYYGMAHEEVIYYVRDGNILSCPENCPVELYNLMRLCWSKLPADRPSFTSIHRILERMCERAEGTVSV

[2] = target: Platelet-derived growth factor receptor alpha (Homo sapiens) (UniProt P16234); details: at 0.1 µM
[3] = target: Platelet-derived growth factor receptor alpha (Homo sapiens) (UniProt P16234); details: at 1 µM
[4] = tested on: Platelet-derived growth factor receptor alpha (Homo sapiens), P16234 [D842V]; details: at 0.1 µM
[5] = tested on: Platelet-derived growth factor receptor alpha (Homo sapiens), P16234 [D842V]; details: at 1 µM
[6] = tested on: Platelet-derived growth factor receptor alpha (Homo sapiens), P16234 [T674I]; details: at 0.1 µM
[7] = tested on: Platelet-derived growth factor receptor alpha (Homo sapiens), P16234 [T674I]; details: at 1 µM
[8] = tested on: Platelet-derived growth factor receptor alpha (Homo sapiens), P16234 [V561D]; details: at 0.1 µM
[9] = tested on: Platelet-derived growth factor receptor alpha (Homo sapiens), P16234 [V561D]; details: at 1 µM
[10] = target: Platelet-derived growth factor receptor beta (Homo sapiens) (UniProt P09619); details: at 0.1 µM
[11] = target: Platelet-derived growth factor receptor beta (Homo sapiens) (UniProt P09619); details: at 1 µM
[12] = target: Tyrosine-protein kinase FRK (Homo sapiens) (UniProt P42685); details: at 0.1 µM
[13] = target: Tyrosine-protein kinase FRK (Homo sapiens) (UniProt P42685); details: at 1 µM
[14] = target: Protein-tyrosine kinase 2-beta (Homo sapiens) (UniProt Q14289); details: at 0.1 µM
[15] = target: Protein-tyrosine kinase 2-beta (Homo sapiens) (UniProt Q14289); details: at 1 µM
[16] = target: Proto-oncogene tyrosine-protein kinase receptor Ret (Homo sapiens) (UniProt P07949); details: at 0.1 µM
[17] = target: Proto-oncogene tyrosine-protein kinase receptor Ret (Homo sapiens) (UniProt P07949); details: at 1 µM
[18] = tested on: Proto-oncogene tyrosine-protein kinase receptor Ret (Homo sapiens), P07949 [V804L]; details: at 0.1 µM
[19] = tested on: Proto-oncogene tyrosine-protein kinase receptor Ret (Homo sapiens), P07949 [V804L]; details: at 1 µM
[20] = tested on: Proto-oncogene tyrosine-protein kinase receptor Ret (Homo sapiens), P07949 [Y791F]; details: at 0.1 µM

Sequence of Platelet-derived growth factor receptor alpha (Homo sapiens), P16234 [V561D] (P16234 whole entry V561D): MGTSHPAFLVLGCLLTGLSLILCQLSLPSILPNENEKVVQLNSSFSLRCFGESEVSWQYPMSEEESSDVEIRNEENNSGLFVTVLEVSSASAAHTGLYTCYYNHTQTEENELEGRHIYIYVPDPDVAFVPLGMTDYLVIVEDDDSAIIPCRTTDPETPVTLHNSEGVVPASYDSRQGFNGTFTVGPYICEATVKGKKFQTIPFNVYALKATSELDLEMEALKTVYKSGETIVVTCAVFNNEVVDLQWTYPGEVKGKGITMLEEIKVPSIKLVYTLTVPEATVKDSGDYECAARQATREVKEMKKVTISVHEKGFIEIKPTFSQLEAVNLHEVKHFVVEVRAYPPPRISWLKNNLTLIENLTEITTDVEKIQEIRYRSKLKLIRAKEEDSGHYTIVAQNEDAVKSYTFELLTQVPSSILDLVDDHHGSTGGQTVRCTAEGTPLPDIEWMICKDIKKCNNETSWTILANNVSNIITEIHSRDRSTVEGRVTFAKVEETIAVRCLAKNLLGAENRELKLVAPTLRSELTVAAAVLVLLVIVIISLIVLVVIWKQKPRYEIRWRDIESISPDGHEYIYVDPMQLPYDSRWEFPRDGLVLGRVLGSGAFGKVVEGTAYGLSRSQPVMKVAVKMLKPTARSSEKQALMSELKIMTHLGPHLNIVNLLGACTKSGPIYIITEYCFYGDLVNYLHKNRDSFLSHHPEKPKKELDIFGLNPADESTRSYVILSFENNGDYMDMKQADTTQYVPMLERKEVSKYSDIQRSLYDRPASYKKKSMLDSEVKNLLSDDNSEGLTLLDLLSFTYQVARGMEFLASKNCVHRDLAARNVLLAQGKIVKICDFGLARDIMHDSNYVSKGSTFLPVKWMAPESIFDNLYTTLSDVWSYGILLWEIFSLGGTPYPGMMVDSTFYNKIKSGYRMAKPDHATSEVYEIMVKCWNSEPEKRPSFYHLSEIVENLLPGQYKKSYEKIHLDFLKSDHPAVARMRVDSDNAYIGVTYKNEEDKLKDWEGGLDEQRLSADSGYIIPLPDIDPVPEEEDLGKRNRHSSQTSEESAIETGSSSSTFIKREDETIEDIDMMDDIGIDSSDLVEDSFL
Sequence of Platelet-derived growth factor receptor alpha (Homo sapiens), P16234 [T674I] (P16234 whole entry T674I): as the sequence (P16234 whole entry V561D) above, with D561V, T674I counted along it
Sequence of Proto-oncogene tyrosine-protein kinase receptor Ret (Homo sapiens), P07949 [V804L] (P07949 whole entry V804L): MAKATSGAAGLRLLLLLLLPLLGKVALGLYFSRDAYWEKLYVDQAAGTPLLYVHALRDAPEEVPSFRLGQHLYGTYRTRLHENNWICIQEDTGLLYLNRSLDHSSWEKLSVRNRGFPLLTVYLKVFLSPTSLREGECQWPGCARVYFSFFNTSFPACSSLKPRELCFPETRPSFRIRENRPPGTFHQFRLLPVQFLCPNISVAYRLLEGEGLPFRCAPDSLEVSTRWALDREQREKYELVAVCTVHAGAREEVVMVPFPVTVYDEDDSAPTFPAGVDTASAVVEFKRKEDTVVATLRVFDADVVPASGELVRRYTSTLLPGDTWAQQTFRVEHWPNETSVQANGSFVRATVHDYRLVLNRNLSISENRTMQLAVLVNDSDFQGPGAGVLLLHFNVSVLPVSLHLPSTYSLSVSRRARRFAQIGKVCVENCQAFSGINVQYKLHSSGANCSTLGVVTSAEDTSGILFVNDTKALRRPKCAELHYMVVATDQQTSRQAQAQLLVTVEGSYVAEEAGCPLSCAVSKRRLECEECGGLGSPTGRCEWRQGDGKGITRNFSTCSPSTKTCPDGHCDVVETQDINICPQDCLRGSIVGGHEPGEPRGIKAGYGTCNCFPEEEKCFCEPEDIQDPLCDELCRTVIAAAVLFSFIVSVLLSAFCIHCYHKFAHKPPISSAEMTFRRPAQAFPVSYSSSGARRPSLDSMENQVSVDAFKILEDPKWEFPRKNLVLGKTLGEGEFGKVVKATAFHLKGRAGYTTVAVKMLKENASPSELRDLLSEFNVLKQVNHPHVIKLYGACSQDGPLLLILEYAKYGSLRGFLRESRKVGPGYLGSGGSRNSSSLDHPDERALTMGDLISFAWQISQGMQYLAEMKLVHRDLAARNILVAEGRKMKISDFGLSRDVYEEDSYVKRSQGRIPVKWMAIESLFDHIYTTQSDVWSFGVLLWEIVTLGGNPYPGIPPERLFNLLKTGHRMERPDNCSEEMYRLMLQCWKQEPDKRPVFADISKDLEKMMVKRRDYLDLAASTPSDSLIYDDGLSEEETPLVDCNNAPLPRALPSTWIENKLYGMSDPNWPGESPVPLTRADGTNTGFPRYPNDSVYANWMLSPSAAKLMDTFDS
Sequence of Platelet-derived growth factor receptor alpha (Homo sapiens) (P16234 whole entry): as the sequence (P16234 whole entry V561D) above, with D561V counted along it
Sequence of Tyrosine-protein kinase FRK (Homo sapiens) (P42685 whole entry): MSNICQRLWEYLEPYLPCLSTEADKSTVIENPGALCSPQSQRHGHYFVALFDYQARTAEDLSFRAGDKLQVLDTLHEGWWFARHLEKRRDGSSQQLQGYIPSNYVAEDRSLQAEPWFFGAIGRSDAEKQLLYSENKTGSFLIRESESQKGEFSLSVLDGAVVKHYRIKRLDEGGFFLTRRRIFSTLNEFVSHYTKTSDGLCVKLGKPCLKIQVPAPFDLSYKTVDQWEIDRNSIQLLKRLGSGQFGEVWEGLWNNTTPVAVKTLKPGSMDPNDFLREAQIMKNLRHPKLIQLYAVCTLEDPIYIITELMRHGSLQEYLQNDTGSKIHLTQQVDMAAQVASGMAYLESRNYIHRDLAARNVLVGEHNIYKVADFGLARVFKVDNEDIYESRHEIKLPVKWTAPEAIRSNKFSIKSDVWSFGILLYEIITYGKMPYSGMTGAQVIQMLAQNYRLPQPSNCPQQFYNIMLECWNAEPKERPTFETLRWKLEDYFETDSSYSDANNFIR

Row | SMILES | inhibition [1] [%] | inhibition [2] [%] | inhibition [3] [%] | inhibition [4] [%] | inhibition [5] [%] | inhibition [6] [%] | inhibition [7] [%] | inhibition [8] [%] | inhibition [9] [%] | inhibition [10] [%] | inhibition [11] [%] | inhibition [12] [%] | inhibition [13] [%] | inhibition [14] [%] | inhibition [15] [%] | inhibition [16] [%] | inhibition [17] [%] | inhibition [18] [%] | inhibition [19] [%] | inhibition [20] [%]
1 | Cc1ccc(C(=O)NC2CCCCC2)cc1-c1ccc(C(=O)NCC2CC2)cc1 | 8.57 | 12.3 | 12.8 | 2.47 | 1.67 | 4.09 | -1.01 | 1.21 | 17.2 | 6.66 | 9.04 | 0.19 | 0.68 | 3.32 | 9.58 | 5.5 | 7.84 | 5.44 | 4.79 | 10.8
2 | Fc1cccc(COc2ccc(Nc3ncnc4sc(-c5cccs5)cc34)cc2Cl)c1 | 2.36 | 2.17 | 5.87 | 1.25 | 2.11 | 3.52 | 9.66 | 4.39 | 4.26 | 3.06 | 4.24 | 1.12 | 2.35 | -5.04 | 3.37 | 3.97 | 0.68 | 0.76 | 2.26 | 1.05
3 | NC(=O)c1cccc(Nc2nccc(Nc3cccc4[nH]ncc34)n2)c1 | 15.3 | 23.7 | 71.3 | 13.2 | 67.7 | -2.44 | 4.54 | 20.7 | 70.4 | 42.1 | 84 | 61.6 | 93.9 | 9.7 | 65.5 | 37.8 | 82.1 | 5.88 | 39.4 | 46
4 | COc1cccc(-n2ncc3c(N/N=C/c4cccc(F)c4)ncnc32)c1 | 11.4 | 13.6 | 49.5 | 10.6 | 48.1 | 6.11 | 22.2 | 8.22 | 41.1 | 12.2 | 51.1 | 1.84 | 2.7 | 9.51 | 9.99 | 2.64 | 18.3 | 3.55 | 9.3 | 4.94
5 | COc1ccc2cc(-c3c(-c4ccncc4)nc(-c4ccc([S+](C)[O-])cc4)n3C)ccc2c1 (stereo unspecified) | 3.4 | 2.55 | 10 | 2.12 | 4.78 | 3.93 | 2.95 | -1.44 | 3.24 | 2.46 | 4.23 | 2.23 | 1.18 | 3.6 | 4.13 | 4.55 | 8.7 | 3.54 | -0.15 | 5.77
6 | CCN1CCC(CC(=O)Nc2n[nH]c3nc(-c4cccs4)c(Br)cc23)CC1 | 6.39 | 1.61 | 5.44 | 1.12 | 6.22 | -1.25 | 3.53 | 2.04 | 4.21 | 4.9 | 14.4 | -1.17 | -0.21 | -9.91 |  | 1.65 | 3.8 | 0.08 | -2.04 | -1.87
7 | O=C1NC(=O)C(c2cccc(Cl)c2)=C1Nc1ccc(O)c(Cl)c1 | 2.41 | 6.23 | 15.1 | 4.44 | 6.47 | 1.04 | 1.36 | 2.63 | 9.34 | 0.85 | 11.5 | -0.47 | 1.74 | 1 | 9.11 | 3.31 | 7.66 | -0.49 | 0.64 | 2.27
8 | COc1ccc(-c2coc3ncnc(N)c23)cc1 | 9.1 | 8.72 | 16.2 | 3.41 | 6.25 | 5.4 | 5.37 | 6.46 | 28 | 3.23 | 12.1 | 1.9 | 2.14 |  |  | 4.27 | 11.7 | 4.56 | 5.32 | 10.4
9 | CC1=C(C(=O)Nc2ccc3[nH]ncc3c2)C(c2ccc(Cl)c(Cl)c2)CC(=O)N1 (stereo unspecified) | 4.26 | 6.81 | 8.15 | 0.72 | 1.68 | 2.47 | 1.49 | 0.48 | 2.1 | 1.34 | 6.02 | 1.03 | 7.47 | 6.27 | 8.74 | 5.65 | 22.8 | 3.81 | 16.5 | 8.05
10 | O=C1NC(=O)C(c2ccc(Cl)cc2)=C1Nc1ccc(Cl)c(C(=O)O)c1 | 2.23 | 1.93 | 7.23 | 1.16 | 2.61 | 0.45 | 1.25 | 3.89 | 3.15 | 4.09 | 6.67 | -0.84 | 0.85 | -2.28 | 3.24 | 3.14 | 2.98 | 0.34 | -0.69 | 0.25
11 | O=C1NC(=O)C(N2CCc3ccccc32)=C1c1ccc(Cl)cc1 | 3.86 | 13.4 | 15.4 | 3.39 | 6.57 | 10.4 | 7.21 | 3.93 | 6.68 |  | 8.69 | 2.55 | 3.4 | 8.33 | 7.03 | 2.35 | 10.1 | 7.17 | 9.11 | 11.4
12 | CS(=O)(=O)Nc1ccc(N/C=C2\C(=O)Nc3ccccc32)cc1 | 35.9 | 9.58 | 41.9 | 2.98 | 18 | 11.1 | 62.5 | 15 | 51 | 6.47 | 38 | -0.66 | 0.76 | -3.21 | 20.1 | 10.4 | 49.4 | 17.9 | 66.2 | 8.53
13 | COc1cc2ncn(-c3cc(OCc4ccccc4Cl)c(C(N)=O)s3)c2cc1OC | 21.2 | 46.7 | 90.5 | 30.4 | 82.2 | 9.35 | 69.7 | 39.1 | 83.3 | 41 | 86.5 | 2.63 | 2.45 | -1.12 | 6.28 | 17.7 | 60.8 | 4.73 | 26.9 | 20.7
